In the supplement of paper PMC4022240:
± gives the standard deviation.

Assays:
Test in all cases: peptide microarray binding signal (635 nm), min-max normalized on array (fraction of array maximum); higher = stronger binding
Conditions in all cases: peptide region: H3 30-42
[1] = molecular target: T1, HaloTag-ATRX ADD domain (163-292)
T1 chain: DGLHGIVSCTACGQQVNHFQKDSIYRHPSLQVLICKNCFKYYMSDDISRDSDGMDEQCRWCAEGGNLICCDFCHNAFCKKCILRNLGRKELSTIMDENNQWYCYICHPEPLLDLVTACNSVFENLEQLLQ
Outline: (§1)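 Histone 13-mer peptide–cellulose conjugates were printed in triplicate on nitrocellulose with a Cy3 tracer, then blocked overnight at 4°C. Arrays were probed for 1 h at 4°C with biotin-labelled HaloTag reader fusions (10 nM to 1 μM) plus streptavidin-Alexa Fluor 647, or with rabbit histone antibodies (1:10,000 to 1:2,000) plus anti-rabbit Alexa 647. An Axon GenePix 4000B scanned 635 nm for signal and 532 nm for misprints. Binding signal is the triplicate-spot mean intensity, min-max scaled per library.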

[2] = molecular target: HaloTag-ING2 PHD (mouse Ing2 200-280)
Outline: as §1

[3] = molecular target: anti-H3K4me3 antibody ab8580
Outline: as §1

[4] = molecular target: anti-H3K9me3 antibody ab8898
Outline: as §1

[5] = peptide modifications: H3K36ac H3K37me1, binder concentration: 1:2,000 dilution
[6] = peptide modifications: H3K36ac H3K37me1, binder concentration: 1:10,000 dilution
[7] = peptide modifications: H3K36ac H3K37me2, binder concentration: 1:2,000 dilution
[8] = peptide modifications: H3K36ac H3K37me2, binder concentration: 1:10,000 dilution
[9] = peptide modifications: H3K36ac, binder concentration: 1:2,000 dilution
[10] = peptide modifications: H3K36ac, binder concentration: 1:10,000 dilution
[11] = peptide modifications: H3K36me1, binder concentration: 1:2,000 dilution
[12] = peptide modifications: H3K36me1, binder concentration: 1:10,000 dilution
[13] = peptide modifications: H3K36me1 H3K37ac, binder concentration: 1:2,000 dilution
[14] = peptide modifications: H3K36me1 H3K37ac, binder concentration: 1:10,000 dilution

B1: H3 30-42 P A T G G V Kac Kme P H R Y R (peptide)
chain: PATGGVKKPHRYR
- peptide microarray binding signal ([1]; peptide modifications: H3K36ac H3K37me1, binder concentration: 50 nM): 0.00235 ± 2.8e-05
- peptide microarray binding signal ([1]; peptide modifications: H3K36ac H3K37me1, binder concentration: 500 nM): 0.00586 ± 0.00013
- peptide microarray binding signal ([2]; peptide modifications: H3K36ac H3K37me1, binder concentration: 10 nM): 0.00418 ± 0.00019
- peptide microarray binding signal ([2]; peptide modifications: H3K36ac H3K37me1, binder concentration: 100 nM): 0.0056 ± 0.00056
- peptide microarray binding signal [3, 5]: 0.00253 ± 0.00052
- peptide microarray binding signal [3, 6]: 0.00177 ± 5.8e-05
- peptide microarray binding signal [4, 5]: 0.0165 ± 0.003
- peptide microarray binding signal [4, 6]: 0.00265 ± 6.2e-05

B2: H3 30-42 P A T G G V Kac Kme2 P H R Y R (peptide)
chain: PATGGVKKPHRYR
- peptide microarray binding signal ([1]; peptide modifications: H3K36ac H3K37me2, binder concentration: 50 nM): 0.0026 ± 5.2e-05
- peptide microarray binding signal ([1]; peptide modifications: H3K36ac H3K37me2, binder concentration: 500 nM): 0.00462 ± 0.00028
- peptide microarray binding signal ([2]; peptide modifications: H3K36ac H3K37me2, binder concentration: 10 nM): 0.00269 ± 6.6e-05
- peptide microarray binding signal ([2]; peptide modifications: H3K36ac H3K37me2, binder concentration: 100 nM): 0.00354 ± 8.3e-05
- peptide microarray binding signal [3, 7]: 0.00125 ± 9e-05
- peptide microarray binding signal [3, 8]: 0.00097 ± 2e-05
- peptide microarray binding signal [4, 7]: 0.00166 ± 9.8e-05
- peptide microarray binding signal [4, 8]: 0.00127 ± 0.0001

B3: H3 30-42 P A T G G V Kac K P H R Y R (peptide)
chain: PATGGVKKPHRYR
- peptide microarray binding signal ([1]; peptide modifications: H3K36ac, binder concentration: 50 nM): 0.0068 ± 0.00033
- peptide microarray binding signal ([1]; peptide modifications: H3K36ac, binder concentration: 500 nM): 0.0116 ± 0.0019
- peptide microarray binding signal ([2]; peptide modifications: H3K36ac, binder concentration: 10 nM): 0.0378 ± 0.0029
- peptide microarray binding signal ([2]; peptide modifications: H3K36ac, binder concentration: 100 nM): 0.0552 ± 0.0035
- peptide microarray binding signal [3, 9]: 0.0364 ± 0.0021
- peptide microarray binding signal [3, 10]: 0.0246 ± 0.0028
- peptide microarray binding signal [4, 9]: 0.025 ± 0.0016
- peptide microarray binding signal [4, 10]: 0.00963 ± 0.00018

B4: H3 30-42 P A T G G V Kme K P H R Y R (peptide)
chain: PATGGVKKPHRYR
- peptide microarray binding signal ([1]; peptide modifications: H3K36me1, binder concentration: 50 nM): 0.0102 ± 0.00043
- peptide microarray binding signal ([1]; peptide modifications: H3K36me1, binder concentration: 500 nM): 0.015 ± 0.0004
- peptide microarray binding signal ([2]; peptide modifications: H3K36me1, binder concentration: 10 nM): 0.0184 ± 0.00087
- peptide microarray binding signal ([2]; peptide modifications: H3K36me1, binder concentration: 100 nM): 0.0275 ± 0.0015
- peptide microarray binding signal [3, 11]: 0.00478 ± 0.00043
- peptide microarray binding signal [3, 12]: 0.00474 ± 0.00045
- peptide microarray binding signal [4, 11]: 0.00237 ± 7.4e-05
- peptide microarray binding signal [4, 12]: 0.00277 ± 4.8e-05

B5: H3 30-42 P A T G G V Kme Kac P H R Y R (peptide)
chain: PATGGVKKPHRYR
- peptide microarray binding signal ([1]; peptide modifications: H3K36me1 H3K37ac, binder concentration: 50 nM): 0.00263 ± 0.00011
- peptide microarray binding signal ([1]; peptide modifications: H3K36me1 H3K37ac, binder concentration: 500 nM): 0.0039 ± 5.6e-05
- peptide microarray binding signal ([2]; peptide modifications: H3K36me1 H3K37ac, binder concentration: 10 nM): 0.00298 ± 3.3e-05
- peptide microarray binding signal ([2]; peptide modifications: H3K36me1 H3K37ac, binder concentration: 100 nM): 0.00354 ± 8.3e-05
- peptide microarray binding signal [3, 13]: 0.00145 ± 6.2e-05
- peptide microarray binding signal [3, 14]: 0.00137 ± 5.4e-05
- peptide microarray binding signal [4, 13]: 0.00163 ± 7.6e-05
- peptide microarray binding signal [4, 14]: 0.00127 ± 2.5e-05
